In the library only some 8.5% were active in any assay of this set; here they are far more common.
ALDH1A1 inh: qHTS Assay for Inhibitors of Aldehyde Dehydrogenase 1 (ALDH1A1) | Aldehyde dehydrogenase 1A1 (Homo sapiens), P00352 | Purified ALDH1A1, NADH fluorescence, propionaldehyde substrate | Potency, µM (doses to about 75.3 µM), for inactives: at the highest dose activity, negative = inhibition, hits mostly inhibitors | 220,000 compounds, 7.3% hits | AID 1030, 2008; active = well fitted inhibition curve with a large enough effect, not every such curve was filed as active; inconclusive = small, poorly fitted or top-dose-only effect, or another doubt; inactive = no such curve, though single readings can be large or run the other way;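 note: potency is the fitted concentration of half-maximal effect; plate controls were no enzyme wells and a reference inhibitor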
Sfp PPTase inh: qHTS Assay for Inhibitors of Bacillus subtilis Sfp phosphopantetheinyl transferase (PPTase). Potency, µM, without a hit: largest response in the series, negative = inhibition, usual class: inhibitors. Biochemical Sfp PPTase activity, qHTS. AID 1490, 2009. 4'-phosphopantetheinyl transferase ffp (Bacillus subtilis), Q9F4F7. 310,000 compounds, 3.5% hits;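 note: the enzyme is Sfp with the accession as filed and its product quenches rhodamine fluorescence; potency is the fitted concentration of half-maximal effect; 0% = enzyme reaction without inhibitor and -100% = no enzyme wells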
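Sfp 15 nM + cpd, 15 min RT; start w/ rhodamine-CoA 5 uM, BHQ-2-YbbR 12.5 uM (final); 50 mM Hepes pH 7.6, 10 mM MgCl2, 0.01% NP-40, 0.01% BSA; read 525/598 nm at 0 and 30 min.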
NPSR antagonist: qHTS Assay for Antagonists of the Neuropeptide S Receptor: cAMP Signal Transduction; Q6W5P4; CHO-NPSR cells, cAMP TR-FRET, antagonist mode; Potency, µM (doses to about 38.3 µM), for inactives: at the top dose activity change, negative = inhibition, hits mostly inhibitors; 220,000 compounds, 1% hits; AID 1461, 2008; note: potency is the fitted concentration of half-maximal effect; nearly all actives have a fitted effect of over 50% in size
Target sequence (Q6W5P4 whole entry, looked up): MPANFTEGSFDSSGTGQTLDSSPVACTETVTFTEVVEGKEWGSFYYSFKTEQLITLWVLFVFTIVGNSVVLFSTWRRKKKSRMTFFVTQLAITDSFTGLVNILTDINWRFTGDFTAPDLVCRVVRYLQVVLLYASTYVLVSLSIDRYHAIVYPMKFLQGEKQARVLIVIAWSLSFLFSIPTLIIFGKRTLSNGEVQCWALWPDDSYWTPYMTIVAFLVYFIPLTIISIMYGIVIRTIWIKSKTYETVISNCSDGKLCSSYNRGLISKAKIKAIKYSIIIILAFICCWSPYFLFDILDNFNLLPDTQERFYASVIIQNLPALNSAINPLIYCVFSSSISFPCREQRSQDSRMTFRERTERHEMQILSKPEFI
Coupling enz: qHTS Assay for Inhibitors of Fructose-1,6-bisphosphate Aldolase from Giardia Lamblia: Coupling assay counterscreen. coupling enzyme system counterscreen, AmpLite Red fluorescence. activity change, negative = inhibition, % at 58.2 µM, hits read low. 290,000 compounds, 0.67% hits; in the data active = activity change below about -30%
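Counterscreen lacking aldolase: glyceraldehyde-3-phosphate coupling-enzyme reagent preincubated 10 min at RT with compound (at 57.5 uM final), then substrate/coupling system with AmpLite Red added; fluorescence read at 525/598 nm after 20 min RT.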
RGS12 GoLoco inh: qHTS Assay for Inhibitors of RGS12 GoLoco Motif Activity (Red Fluorophore); Guanine nucleotide-binding protein G(i) subunit alpha-1 (Homo sapiens), P63096; Gai1:RGS12 GoLoco peptide FP, rhodamine, 10 min; Potency, µM (titrated, usually from 61.6 µM), for the others: at the top dose activity, negative = inhibition, actives largely listed as inhibitors; 230,000 compounds, 0.44% hits; active = well fitted inhibition curve with a large enough effect, not every such curve was filed as active; inactive = no such curve, though single readings can be large or run the other way; note: potency is the fitted concentration of half-maximal effect; nearly all actives have a fitted effect of over 30% in size
Target sequence (P63096 whole entry, looked up): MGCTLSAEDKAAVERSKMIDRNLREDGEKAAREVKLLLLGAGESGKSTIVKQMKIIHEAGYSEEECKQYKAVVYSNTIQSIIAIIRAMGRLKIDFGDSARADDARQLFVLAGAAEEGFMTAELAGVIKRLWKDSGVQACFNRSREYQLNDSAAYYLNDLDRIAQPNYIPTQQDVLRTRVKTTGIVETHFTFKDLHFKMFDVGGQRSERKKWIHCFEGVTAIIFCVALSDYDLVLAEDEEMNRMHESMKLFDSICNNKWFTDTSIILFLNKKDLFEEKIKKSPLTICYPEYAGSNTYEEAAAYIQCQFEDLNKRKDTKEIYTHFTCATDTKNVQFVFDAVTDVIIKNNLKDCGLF
KDM4E inh: qHTS Assay for Inhibitors of Human Jumonji Domain Containing 2E (JMJD2E); JMJD2E catalytic domain, FDH-coupled NADH fluorescence (FDH is formaldehyde dehydrogenase); Potency, µM (titrated, usually from 57.1 µM), for the others: at the highest dose activity change, negative = inhibition, usual class: inhibitors; 230,000 compounds, 1.6% hits; AID 2147, 2009; active = well fitted inhibition curve with a large enough effect, not every such curve was filed as active; inconclusive = small, poorly fitted or top-dose-only effect, or another doubt; inactive = no such curve, though single readings can be large or run the other way;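 note: potency is the fitted concentration of half-maximal effect; 0% = wells with enzyme and -100% = buffer wells without enzyme; nearly all actives have a fitted effect of over 50% in size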
* hit, by the source's call; ? = inconclusive; . = no result given; [ ] = another dose, or the depositor's remark. Unless noted, calls come from the whole dose curve; as a rule, active = well fitted curve in the direction sought with a large enough effect; inconclusive = small, poorly fitted or top-dose-only effect, or another doubt; inactive = no such curve, though single readings can be large; an effect the other way counts as inactive or inconclusive. Unless noted, % is set by controls: 0 for no effect and ±100 for the full control effect.

SMILES	ALDH1A1 inh	Sfp PPTase inh	NPSR antagonist	Coupling enz	RGS12 GoLoco inh	KDM4E inh
C=CCOc1ccc(C(=O)/C=C2/C(=O)Nc3ccccc32)cc1	.	12.6%	.	-0.1	.	.
CCCCC/C=C\C/C=C\C/C=C\C/C=C\CCCCCC(=O)NCCCC(=O)O	-6.0%	2.3%	.	-1.8	-0.1%	-4.7%
N#CC(Cc1ccc(O)c(O)c1)C(=O)N1CCc2ccccc21 (stereo not given)	8.91µM*	.	-13.0%[46.1 µM]	.	9.4%	20µM*
Cc1cccc(N2CCN(C(=S)c3ccccc3)CC2)c1	?	?	-21.1%	1.1	9.0%	-7.4%
COc1cccc(CN(CC2CCCO2)C(=O)c2cc3ccccc3oc2=O)c1 (stereo not given)	15.8µM*	7.9%	8.2%	-0.3	8.2%	-17.1%
CN1CCc2cc(O)c(O)cc2C(c2ccccc2)C1 (stereo not given)	-2.6%	.	-7.1%[46.1 µM]	.	4.0%	20µM*
COc1ccc(NC(=O)CSc2nnc(NC(=O)c3ccccc3C(=O)O)s2)cc1	0.3%	28.1%	-5.1%	5.2	-4.2%	4.6%
COc1ccc(NC(=O)C2C3C=CC(C3)C2C(=O)O)cc1 (stereo not given)	.	13.8%	12.8%	0.2	3.1%	-2.1%
C/C(=N\NC(=O)c1ccncc1)C12CC3CC(CC(C3)C1)C2	?	-15.8%	13.9%	0.0	-7.3%	7.8%
Cc1c(Cc2ccccc2)c(=O)oc2c(C)c(OCC(=O)NCC3CCC(C(=O)O)CC3)ccc12 (stereo not given)	.	-10.2%	.	4.2	.	.
COc1cc(OC)c2cc(C(=O)N/N=C/c3cccc(OC)c3O)[nH]c2c1	.	4.0%	-9.1%	-0.3	6.5%	10µM*
CCN(CC)Cc1c(O)ccc2c1O/C(=C\C=C\c1ccccc1)C2=O	.	3.8%	-30.5%	0.1	9.4%	4.7%
CCOC(=O)N1CCc2c(sc3nc(SC(C)C)n(N)c(=O)c23)C1	4.47µM*	-7.6%	-13.2%[46.1 µM]	4.0	.	-5.8%
Cc1sc2nc(CSc3ccc([N+](=O)[O-])c(C(F)(F)F)c3)[nH]c(=O)c2c1C	8.2%	56.2µM*	-25.4%	0.6	138.1%	-7.7%
COc1ccc2c(c1)NC(C)(C)C=C2C	?	?	-6.4%	-33.1*	-0.4%	?
CCOc1cc(NC(=S)NCCCN2CCOCC2)c(OCC)cc1NC(=O)C1CC1	8.5%	8.9%	6.8%	0.1	-0.3%	2.4%
COc1ccc(S(=O)(=O)N(CC(=O)Nc2cccnc2)c2ccccc2OC)cc1	10µM*	17.1%	-11.4%[46.1 µM]	1.5	-15.0%	6.8%
COc1ccc(CCNC(=O)c2ccc(S(=O)(=O)N(C)c3ccccc3)cc2)cc1OC	.	10.4%	.	-3.2	.	.
O=S(=O)(Nc1ccccc1N1CCCCC1)c1ccc(Cl)s1	?	-12.8%	-29.0%[46.1 µM]	-22.5	22.9%	-1.2%
Nc1ccccc1SCC(=O)Nc1ccc2c(c1)OCO2	.	-4.9%	.	.	.	.
Cn1cccc1-c1cc(C(=O)N2CCc3c([nH]c4ccccc34)C2c2ccccn2)[nH]n1 (stereo not given)	12.6µM*	?	40.1%	0.1	22.8%	5.3%
CNC(=O)C12N=CNN=C1N(C)C(=O)N2C (stereo not given)	9.6%	7.9%	7.7%	2.5	-6.8%	0.7%
Cc1ccc2cc(CN(CC3CCCO3)C(=S)Nc3ccccc3)c(=O)[nH]c2c1 (stereo not given)	?	5.0%	47.3%	-1.3	3.6%	1.5%
CCN(CC)CCCCNC(=O)c1ccc(Cc2nc3ccccc3[nH]2)cc1	-0.4%	.	.	.	.	.
NC1=NC(c2ccc(F)cc2)n2c(nc3ccccc32)N1 (stereo not given)	8.0%	-6.0%	-7.1%[46.1 µM]	1.1	-2.5%	4.5%
SMILES	ALDH1A1 inh	Sfp PPTase inh	NPSR antagonist	Coupling enz	RGS12 GoLoco inh	KDM4E inh
C=CCn1c(SCC(=O)c2cccs2)nc2sc(CC)cc2c1=O	3.55µM*	-2.6%	?	0.5	6.4%	2.5%
O=C(CNC(=S)N(Cc1ccccc1)Cc1cccnc1)NCc1ccccc1	17.8µM*	16.5%	-14.5%	3.6	-7.9%	-6.2%
O=C(c1cc2cc(F)ccc2[nH]1)N1CCCC(Nc2ccc(F)cc2)C1 (stereo not given)	.	-7.3%	.	.	.	.
CCSc1ccccc1C(=O)Nc1ccc(S(=O)(=O)NC(C)=O)cc1	?	25.1µM*	-7.8%	-0.4	-10.3%	2.1%
C=C1C(=O)C=C2CN(C(=O)c3ccccc3)[C@@](Cc3ccc(OC)cc3)(C(=O)OC)[C@@H]12	?	3.98µM*	.	-0.9	3.1%	?
O=C(Nc1ccnn1C1CCN(CCCc2ccccc2)CC1)c1ccccc1Cl	.	0.0%	.	.	.	.
Cc1ccsc1C(=O)N1CCCC(CCC(=O)N2CCN(c3ccccn3)CC2)C1 (stereo not given)	?	26.3%	-6.3%	0.0	2.5%	?
CCOCCCNC(=O)COC(=O)/C=C/c1ccc(S(=O)(=O)N2CCc3ccccc32)cc1	7.94µM*	-8.7%	-16.4%	-1.3	2.9%	-17.9%
CCOc1ccc(S(=O)(=O)N/N=C(\C)C2CCCCC2)cc1	1.78µM*	-23.7%	1.9%	0.0	-9.9%	2.5%
CCC(C)NC(=O)c1cc(-c2ccc3c(c2)OCO3)on1 (stereo not given)	.	4.3%	.	-1.6	.	.
O=C(CCNS(=O)(=O)c1cccc2nonc12)N1CCN(c2cccc(Cl)c2)CC1	2µM*	5.6%	-20.1%[46.1 µM]	2.2	49.8%	-3.1%
CCOC(=O)C1=C(O)/C(=C/c2cc(OC)c(OC)c(OC)c2)N=C1C	-5.8%	89.1µM*	?	.	11.7%	-10.8%
Cc1ccc2cc(C(c3nnnn3CC3CCCO3)N3CCc4ccccc4C3)c(=O)[nH]c2c1 (stereo not given)	17.8µM*	10µM*	-8.4%[46.1 µM]	-38.3*	3.7%	?
NN/C(=C\[N+](=O)[O-])Nc1ccc(Cl)cc1	28.2µM*	-7.4%	1.6%	-0.8	19.6%	14.8%
CN(C)c1cc(-c2ccc(Cl)c(Cl)c2)oc(=O)c1Cl	.	10.5%	?	0.7	6.1%	4.9%
CCOC(=O)CSc1nc2sc(C)c(C)c2c(=O)[nH]1	-5.8%	-5.9%	18.5%[46.1 µM]	-8.2	-26.3%	-2.0%
O=c1c2c(-c3ccc([N+](=O)[O-])cc3)csc2nc2n1CCC2	7.08µM*	?	27.8%[46.1 µM]	-1.0	-23.6%	3.2%
COc1cccc(CC2(CO)CCCN(Cc3[nH]c4ccc(C)cc4c3C)C2)c1 (stereo not given)	22.4µM*	-1.8%	?	0.1	6.3%	-13.4%
COc1cccc(NC(=S)N2CCN(C)CC2)c1	.	13.3%	.	3.2	.	.
Cc1cc(NC(=O)CSc2nccn2-c2cccc(Cl)c2)no1	.	13.7%	.	2.4	.	.
O=C(CCC(=O)Nc1ccc(F)cc1)N/N=C/c1cc([N+](=O)[O-])ccc1O	-3.5%	3.7%	-14.8%	3.8	14.1%	7.08µM*
CN=c1scc(C)n1/N=C/c1ccc(O)cc1	1.3%	-4.8%	-17.5%[46.1 µM]	-2.8	0.7%	-3.2%
